# Screen size: about 5,500 compounds; about 2,000 (36%) were called active. Another 18% or so got no clear call; they are omitted. This is one part of the list. Unmarked numbers belong to inactive results. No stated cut-off is given here; in the data, active means normalized growth mostly below about 0.91 (no sharp cut-off); inconclusive means no clear call, values can overlap the other calls; inactive means mostly above about 0.92.
# Experiment: chemical genetic growth profiling, strain panel (AID 1159580);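 further: tested at 20 µM; growth read once vehicle control cultures reached saturation at 30 °C; 1 = growth at the plate median or of vehicle wells; lower values mean less growth of the strain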
# Conditions: S. cerevisiae deletion strains, growth OD
smiles,measurement,setting,value
CN[C@H]1CC[C@@H](c2ccc(Cl)c(Cl)c2)c2ccccc21,normalized growth,"locus YAL021C, strain ccr4, hits give low values",0.529 (active)
same,normalized growth,"locus YAL026C, strain drs2, hits give low values",0.0645 (active)
same,normalized growth,"locus YAL030W, strain snc1, hits give low values",0.985
same,normalized growth,"locus YBL061C, strain skt5, hits give low values",0.864 (active)
same,normalized growth,"locus YBR009C, strain hhf1, hits give low values",0.82 (active)
same,normalized growth,"locus YBR023C, strain chs3, hits give low values",0.858 (active)
same,normalized growth,"locus YBR171W, strain sec66, hits give low values",1.01
same,normalized growth,"locus YBR231C, strain swc5, hits give low values",0.89 (active)
same,normalized growth,"locus YBR279W, strain paf1, hits give low values",0.905 (active)
same,normalized growth,"locus YCL011C, strain gbp2, hits give low values",0.919
same,normalized growth,"locus YCL016C, strain dcc1, hits give low values",0.866 (active)
same,normalized growth,"locus YCL061C, strain MRC1, hits give low values",0.956
same,normalized growth,"locus YCL069W, strain vba3, hits give low values",0.968
same,normalized growth,"locus YCR088W, strain abp1, hits give low values",0.964
same,normalized growth,"locus YDL005C, strain med2, hits give low values",1.07
same,normalized growth,"locus YDL040C, strain nat1, hits give low values",1.02
same,normalized growth,"locus YDR001C, strain nth1, hits give low values",1.02
same,normalized growth,"locus YDR069C, strain doa4, hits give low values",0.639 (active)
same,normalized growth,"locus YDR137W, strain rgp1, hits give low values",1.29 [resistant] (active)
same,normalized growth,"locus YDR159W, strain sac3, hits give low values",1.05
same,normalized growth,"locus YDR195W, strain ref2",1.47 [resistant] (active)
same,normalized growth,"locus YDR297W, strain sur2, hits give low values",0.976
same,normalized growth,"locus YDR334W, strain swr1, hits give low values",1.04
same,normalized growth,"locus YDR335W, strain msn5, hits give low values",0.849 (active)
same,normalized growth,"locus YDR392W, strain spt3, hits give low values",0.939
same,normalized growth,"locus YEL003W, strain gim4, hits give low values",0.898 (active)
same,normalized growth,"locus YEL037C, strain rad23, hits give low values",0.953
same,normalized growth,"locus YEL061C, strain CIN8 (second series), hits give low values",1
same,normalized growth,"locus YER015W, strain faa2, hits give low values",0.634 (active)
same,normalized growth,"locus YER016W, strain bim1, hits give low values",0.986
same,normalized growth,"locus YER111C, strain swi4, hits give low values",1.01
same,normalized growth,"locus YER155C, strain BEM2 (second series), hits give low values",1.01
same,normalized growth,"locus YFR010W, strain ubp6, hits give low values",0.605 (active)
same,normalized growth,"locus YGL167C, strain pmr1, hits give low values",1.04
same,normalized growth,"locus YGL173C, strain kem1, hits give low values",0.799 (active)
same,normalized growth,"locus YGL227W, strain vid30, hits give low values",1.02
same,normalized growth,"locus YGL240W, strain doc1, hits give low values",1.06
same,normalized growth,"locus YGL253W, strain hxk2, hits give low values",0.859 (active)
same,normalized growth,"locus YHR013C, strain ard1, hits give low values",0.677 (active)
same,normalized growth,"locus YHR027C, strain rpn1, hits give low values",0.817 (active)
same,normalized growth,"locus YHR030C, strain SLT2, hits give low values",0.859
same,normalized growth,"locus YHR079C, strain IRE1, hits give low values",0.959
same,normalized growth,"locus YHR142W, strain chs7, hits give low values",0.77 (active)
same,normalized growth,"locus YJL092W, strain hpr5, hits give low values",0.945
same,normalized growth,"locus YJL095W, strain BCK1 (second series), hits give low values",0.0692 (active)
same,normalized growth,"locus YJL095W, strain BCK1, hits give low values",0.935
same,normalized growth,"locus YJL115W, strain asf1, hits give low values",1.03
same,normalized growth,"locus YJL129C, strain trk1, hits give low values",0.794 (active)
same,normalized growth,"locus YJL154C, strain vps35, hits give low values",1.02
same,normalized growth,"locus YJL164C, strain tpk1, hits give low values",0.855 (active)
same,normalized growth,"locus YJL166W, strain qcr8, hits give low values",0.862 (active)
same,normalized growth,"locus YJR066W, strain TOR1, hits give low values",0.929
same,normalized growth,"locus YKL160W, strain elf1, hits give low values",0.931
same,normalized growth,"locus YKR026C, strain gcn3, hits give low values",0.999
same,normalized growth,"locus YKR091W, strain srl3, hits give low values",1.02
same,normalized growth,"locus YLL001W, strain dnm1, hits give low values",0.929
same,normalized growth,"locus YLL026W, hits give low values",0.942
same,normalized growth,"locus YLL041C, strain sdh2, hits give low values",1.01
same,normalized growth,"locus YLR027C, strain aat2, hits give low values",0.921 (active)
same,normalized growth,"locus YLR113W, strain HOG1, hits give low values",0.936
same,normalized growth,"locus YLR221C, strain rsa3, hits give low values",0.9 (active)
same,normalized growth,"locus YLR258W, strain gsy2, hits give low values",0.932
same,normalized growth,"locus YLR262C, strain YPT6 (second series), hits give low values",1.02
same,normalized growth,"locus YLR320W, strain mms22, hits give low values",0.805 (active)
same,normalized growth,"locus YLR342W, strain FKS1, hits give low values",0.647 (active)
same,normalized growth,"locus YLR357W, strain rsc2, hits give low values",1.17 [resistant] (active)
same,normalized growth,"locus YLR370C, strain arc18, hits give low values",0.703 (active)
same,normalized growth,"locus YLR384C, strain iki3, hits give low values",1.02
same,normalized growth,"locus YML120C, strain ndi1, hits give low values",0.983
same,normalized growth,"locus YMR058W, strain fet3, hits give low values",0.661 (active)
same,normalized growth,"locus YMR125W, strain sto1, hits give low values",0.943
same,normalized growth,"locus YMR129W, hits give low values",1.03
same,normalized growth,"locus YMR205C, strain PFK2, hits give low values",0.866 (active)
same,normalized growth,"locus YMR231W, strain pep5, hits give low values",0.0786 (active)
same,normalized growth,"locus YNL071W, strain lat1, hits give low values",0.847 (active)
same,normalized growth,"locus YNL183C, strain NPR1, hits give low values",0.954
same,normalized growth,"locus YNL209W, strain ssb2, hits give low values",0.846 (active)
same,normalized growth,"locus YNL248C, strain rpa49, hits give low values",0.935
same,normalized growth,"locus YNL322C, strain KRE1 (second series), hits give low values",1.08
same,normalized growth,"locus YNR049C, strain mso1, hits give low values",0.996
same,normalized growth,"locus YOR001W, strain rrp6, hits give low values",0.928
same,normalized growth,"locus YOR070C, strain gyp1, hits give low values",0.817 (active)
same,normalized growth,"locus YOR080W, strain dia2, hits give low values",0.982
same,normalized growth,"locus YOR083W, strain WHI5, hits give low values",0.824 (active)
same,normalized growth,"locus YOR106W, strain vam3, hits give low values",0.622 (active)
same,normalized growth,"locus YOR231W, strain MKK1, hits give low values",0.988
same,normalized growth,"locus YOR265W, strain rbl2, hits give low values",0.953
same,normalized growth,"locus YOR270C, strain vph1, hits give low values",0.348 (active)
same,normalized growth,"locus YOR290C, strain snf2, hits give low values",0.852 (active)
same,normalized growth,"locus YPL051W, strain arl3, hits give low values",0.776 (active)
same,normalized growth,"locus YPL078C, strain atp4, hits give low values",0.922
same,normalized growth,"locus YPL106C, strain sse1, hits give low values",1.03
same,normalized growth,"locus YPL240C, strain hsp82, hits give low values",1.01
same,normalized growth,"locus YPL256C, strain CLN2, hits give low values",0.969
CN[C@@H]1C[C@@H](c2ccc(Cl)c(Cl)c2)c2ccccc21,normalized growth,"locus YAL013W, strain DEP1, hits give low values",0.923
same,normalized growth,"locus YAL040C, strain CLN3, hits give low values",1.02
same,normalized growth,"locus YCL061C, strain MRC1 (second series), hits give low values",0.942
same,normalized growth,"locus YDR363W, strain ESC2, hits give low values",0.865 (active)
same,normalized growth,"locus YER002W, strain NOP16, hits give low values",1.06
same,normalized growth,"locus YJR075W, strain HOC1, hits give low values",0.958
same,normalized growth,"locus YNL153C, strain GIM3, hits give low values",0.663 (active)
same,normalized growth,"locus YNL175C, strain NOP13, hits give low values",1
same,normalized growth,"locus YNL197C, strain WHI3, hits give low values",1.01
same,normalized growth,"locus YNL224C, strain SQS1, hits give low values",1.07
same,normalized growth,"locus YNL322C, strain KRE1, hits give low values",0.738 (active)
same,normalized growth,"locus YOR083W, strain WHI5 (second series), hits give low values",0.826 (active)
same,normalized growth,"locus YPL055C, strain LGE1, hits give low values",0.927
